Test results published in PubChem BioAssay AID504408 (Broad Institute, 2011).
Hit rate of the full screen: of about 300,000 compounds, about 5,200 (1.7%) were called active.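 The calls were made as follows: active = mean replicate activation of at least 50% with a set share of replicates each reaching 50%; inconclusive = only one of those two conditions met; inactive = mean below 50% and too few replicates reaching it.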 The entries come from a sample that favours actives as a whole.

test: HSF-1 activators, primary screen, NIH3T3-HGL cells, MG132 stress, luminescence, single point (AID 504408); settings: NIH3T3-HGL HSF-1 luciferase reporter, MG132, 8 h; at 9 µM; hits give high values; 100% = twice DMSO control signal;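 also: 0% = median of the neutral control wells and 100% = twice that signal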

activation, inactive:
O=C(NCc1ccco1)c1sc2cccc(F)c2c1Cl 27.8%, Cc1ccc(-n2nc3ccc(NC(=O)/C=C/c4ccco4)cc3n2)cc1C 21.6%, Cc1csc(NC(=O)C2=COCCO2)n1 13%, CCC(=O)NC(=S)Nc1ccc(NC(=O)c2ccco2)c(Cl)c1 7.81%, Cc1ccc(NC(=O)CSc2cccc3cccnc23)c(C)c1 4.2%, CC(C)Oc1ccc(S(=O)(=O)N2CCOCC2)cc1NC(=O)C1CSC2(C)CCC(=O)N12 (stereo not drawn) 0.413%, CCOC(=O)c1c(C)[nH]c(C(=O)OCC(=O)N2CCCC2=O)c1C 16.4%, COc1ccc(NC(=O)c2cc(-c3ccc(C)cc3)on2)cc1 -4.41%, Cc1ccc(S(=O)(=O)N(C)C)cc1NC(=O)COC(=O)C1COc2ccccc2O1 (stereo not drawn) -5.78%, CCCNC(=O)c1cnc(-c2ccccc2)nc1-c1ccccc1 23.9%, CCCCn1c(N)c(N(CCOC)C(=O)c2cccc(OCc3ccccc3)c2)c(=O)[nH]c1=O -6.35%, Cc1cc(=O)oc2cc(OC(C)C(=O)NCCc3ccc(S(N)(=O)=O)cc3)ccc12 (stereo not drawn) 12.2%, CC1CCC(NC(=O)CNC(=O)c2ccc3ccccc3c2)CC1 (stereo not drawn) 26.1%, CCOc1cc(C(=O)Nc2ccc(S(=O)(=O)Nc3cnc4ccccc4n3)cc2)cc(OCC)c1OCC 9.73%, Cc1cc(Oc2ccc(Cl)cc2)nc(SCC(=O)c2ccccc2)n1 2.82%, O=C(Nc1cccc2ncccc12)C(Cl)(Cl)Cl -66%, CN(C)CCn1c2c(c(SCC(=O)NCc3ccccc3)nc1=O)CCC2 4.29%, CCN(CC(=O)Nc1cc(Cl)ccc1C)C(=O)CN1C(=O)NC2(CCCC2)C1=O -8.94%, CCOc1cc(C(C(=O)NCC2CCCO2)N(C(=O)Cn2nnc3ccccc32)c2cccc(OC)c2)ccc1O (stereo not drawn) -1.11%, COC(=O)c1ccc(NS(=O)(=O)c2cc3c4c(c2)C(C)C(=O)N4CCC3)cc1 (stereo not drawn) 21.6%, COc1ccc(S(=O)(=O)N2CCCC2CNC(=O)C(=O)NC2CC2)cc1 (stereo not drawn) 5.75%, O=C(Nc1cc2c3c(c1)CC(=O)N3CCC2)c1ccccc1F -11.8%, Cn1c(=S)sc2ccc3ccccc3c21 -1.53%

activation, active:
Cc1nc(NC(=O)c2ccc3c(c2)OCCO3)ccc1Br 58.7%, CCOC(=O)/C=C/C(=O)OCC(=O)NC(c1ccccc1)c1ccccc1 177%, Cc1cccc(Oc2c([N+](=O)[O-])c(=O)n(C)c3ccccc23)c1 110%, Cc1c(C(N)=O)sc2ncn(CCOc3ccccc3)c(=O)c12 58.5%, Cc1ccsc1C(=O)N/N=C/c1ccc([N+](=O)[O-])cc1 59%
